According to PubChem BioAssay AID1159580 (chemical genetic matrix, 2015):
The whole screen tested about 5,500 compounds, of which about 2,000 (36%) were called active. Not shown: some 18% with an inconclusive outcome. Rule as the data show it: active = normalized growth mostly below about 0.91 (no sharp cut-off); inconclusive = no clear call, values can overlap the other calls; inactive = mostly above about 0.92. The list shows a part of the results.

Test: chemical genetic growth profiling, strain panel (AID 1159580);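 also: tested at 20 µM; growth read once vehicle control cultures reached saturation at 30 °C; 1 = growth at the plate median or of vehicle wells; lower values mean less growth of the strain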
Details: growth OD

Measured: normalized growth

COc1c(Cl)ccc(Cl)c1C(=O)O
inactive: S. cerevisiae deletion strains, locus YJR043C, strain POL32, hits give low values 1.01 | S. cerevisiae deletion strains, locus YJR075W, strain HOC1, hits give low values 0.971 | S. cerevisiae deletion strains, locus YKL009W, strain mrt4, hits give low values 1.02 | S. cerevisiae deletion strains, locus YKL068W, hits give low values 1.01 | S. cerevisiae deletion strains, locus YKL085W, strain MDH1 (second series), hits give low values 1.01 | S. cerevisiae deletion strains, locus YKL085W, strain MDH1, hits give low values 1.01 | S. cerevisiae deletion strains, locus YKL160W, strain elf1, hits give low values 0.988 | S. cerevisiae deletion strains, locus YKL190W, strain CNB1, hits give low values 1.01 | S. cerevisiae deletion strains, locus YKR001C, strain vps1, hits give low values 1.02 | S. cerevisiae deletion strains, locus YKR026C, strain gcn3, hits give low values 0.984 | S. cerevisiae deletion strains, locus YKR091W, strain srl3, hits give low values 0.985 | S. cerevisiae deletion strains, locus YLL001W, strain dnm1, hits give low values 0.995 | S. cerevisiae deletion strains, locus YLL026W, hits give low values 0.979 | S. cerevisiae deletion strains, locus YLL041C, strain sdh2, hits give low values 0.994 | S. cerevisiae deletion strains, locus YLR027C, strain aat2, hits give low values 0.982 | S. cerevisiae deletion strains, locus YLR039C, strain RIC1, hits give low values 1.06 | S. cerevisiae deletion strains, locus YLR058C, strain SHM2, hits give low values 1.02 | S. cerevisiae deletion strains, locus YLR102C, strain apc9, hits give low values 1.01 | S. cerevisiae deletion strains, locus YLR221C, strain rsa3, hits give low values 0.983 | S. cerevisiae deletion strains, locus YLR258W, strain gsy2, hits give low values 0.986 | S. cerevisiae deletion strains, locus YLR262C, strain YPT6 (second series), hits give low values 0.997 | S. cerevisiae deletion strains, locus YLR262C, strain YPT6, hits give low values 1.07 | S. cerevisiae deletion strains, locus YLR268W, strain sec22, hits give low values 1.03 | S. cerevisiae deletion strains, locus YLR320W, strain mms22, hits give low values 0.974 | S. cerevisiae deletion strains, locus YLR330W, strain CHS5, hits give low values 1.01 | S. cerevisiae deletion strains, locus YLR342W, strain FKS1 (second series), hits give low values 1.05 | S. cerevisiae deletion strains, locus YLR342W, strain FKS1, hits give low values 0.979 | S. cerevisiae deletion strains, locus YLR357W, strain rsc2, hits give low values 0.992 | S. cerevisiae deletion strains, locus YLR370C, strain arc18, hits give low values 0.986 | S. cerevisiae deletion strains, locus YLR371W, strain rom2, hits give low values 1.01 | S. cerevisiae deletion strains, locus YLR384C, strain iki3, hits give low values 0.985 | S. cerevisiae deletion strains, locus YLR418C, strain cdc73, hits give low values 1.02 | S. cerevisiae deletion strains, locus YML016C, strain PPZ1, hits give low values 1.01 | S. cerevisiae deletion strains, locus YML032C, strain rad52, hits give low values 1.02 | S. cerevisiae deletion strains, locus YML120C, strain ndi1, hits give low values 0.97 | S. cerevisiae deletion strains, locus YML124C, strain tub3, hits give low values 1.01 | S. cerevisiae deletion strains, locus YMR058W, strain fet3, hits give low values 0.979 | S. cerevisiae deletion strains, locus YMR078C, strain ctf18, hits give low values 1.02 | S. cerevisiae deletion strains, locus YMR125W, strain sto1, hits give low values 0.951 | S. cerevisiae deletion strains, locus YMR129W, hits give low values 0.987 | S. cerevisiae deletion strains, locus YMR205C, strain PFK2, hits give low values 0.975 | S. cerevisiae deletion strains, locus YMR223W, strain ubp8, hits give low values 1.01 | S. cerevisiae deletion strains, locus YMR231W, strain pep5, hits give low values 0.984 | S. cerevisiae deletion strains, locus YMR263W, strain SAP30, hits give low values 1.01 | S. cerevisiae deletion strains, locus YMR307W, strain GAS1, hits give low values 1.06 | S. cerevisiae deletion strains, locus YNL067W, strain RPL9B, hits give low values 1.01 | S. cerevisiae deletion strains, locus YNL071W, strain lat1, hits give low values 0.992 | S. cerevisiae deletion strains, locus YNL128W, strain TEP1, hits give low values 1 | S. cerevisiae deletion strains, locus YNL153C, strain GIM3, hits give low values 1.01 | S. cerevisiae deletion strains, locus YNL209W, strain ssb2, hits give low values 0.988 | S. cerevisiae deletion strains, locus YNL233W, strain BNI4, hits give low values 1.01 | S. cerevisiae deletion strains, locus YNL248C, strain rpa49, hits give low values 0.982 | S. cerevisiae deletion strains, locus YNL250W, strain rad50, hits give low values 1 | S. cerevisiae deletion strains, locus YNL271C, strain bni1, hits give low values 1.01 | S. cerevisiae deletion strains, locus YNL298W, strain CLA4, hits give low values 1.02 | S. cerevisiae deletion strains, locus YNL307C, strain MCK1, hits give low values 1.03 | S. cerevisiae deletion strains, locus YNL322C, strain KRE1 (second series), hits give low values 0.983 | S. cerevisiae deletion strains, locus YNL322C, strain KRE1, hits give low values 1.01 | S. cerevisiae deletion strains, locus YNR049C, strain mso1, hits give low values 0.977 | S. cerevisiae deletion strains, locus YNR052C, strain pop2, hits give low values 1.01 | S. cerevisiae deletion strains, locus YOL006C, strain TOP1, hits give low values 1.05 | S. cerevisiae deletion strains, locus YOL012C, strain htz1 0.945 | S. cerevisiae deletion strains, locus YOL147C, strain pex11, hits give low values 1.01 | S. cerevisiae deletion strains, locus YOR001W, strain rrp6, hits give low values 0.991 | S. cerevisiae deletion strains, locus YOR061W, strain CKA2, hits give low values 1.01 | S. cerevisiae deletion strains, locus YOR069W, strain VPS5, hits give low values 1 | S. cerevisiae deletion strains, locus YOR070C, strain gyp1, hits give low values 0.988 | S. cerevisiae deletion strains, locus YOR080W, strain dia2, hits give low values 0.969 | S. cerevisiae deletion strains, locus YOR083W, strain WHI5, hits give low values 0.988 | S. cerevisiae deletion strains, locus YOR106W, strain vam3, hits give low values 0.995 | S. cerevisiae deletion strains, locus YOR136W, strain idh2, hits give low values 1.01 | S. cerevisiae deletion strains, locus YOR144C, strain elg1, hits give low values 1.01 | S. cerevisiae deletion strains, locus YOR184W, strain ser1, hits give low values 1.02 | S. cerevisiae deletion strains, locus YOR265W, strain rbl2, hits give low values 0.976 | S. cerevisiae deletion strains, locus YOR270C, strain vph1, hits give low values 0.993 | S. cerevisiae deletion strains, locus YOR290C, strain snf2, hits give low values 0.997 | S. cerevisiae deletion strains, locus YOR316C, strain cot1, hits give low values 1.01 | S. cerevisiae deletion strains, locus YPL051W, strain arl3, hits give low values 0.995 | S. cerevisiae deletion strains, locus YPL055C, strain LGE1, hits give low values 1.02 | S. cerevisiae deletion strains, locus YPL078C, strain atp4, hits give low values 0.982 | S. cerevisiae deletion strains, locus YPL106C, strain sse1, hits give low values 0.979 | S. cerevisiae deletion strains, locus YPL240C, strain hsp82, hits give low values 0.997 | S. cerevisiae deletion strains, locus YPL241C, strain CIN2, hits give low values 1.01 | S. cerevisiae deletion strains, locus YPR119W, strain clb2, hits give low values 1.01 | S. cerevisiae deletion strains, locus YPR141C, strain kar3, hits give low values 1.02 | S. cerevisiae deletion strains, locus YPR163C, strain tif3, hits give low values 1.01 | S. cerevisiae deletion strains, locus YPR167C, strain met16, hits give low values 1.01 | S. cerevisiae deletion strains, strain wtn01, hits give low values 1.01 | S. cerevisiae strains, strain wild type, hits give low values 1.01
